# Laboratory results as given in PubChem BioAssay (EPA / NIEHS).
# Inconclusive results are not listed. Activity calls are given as the source filed them. The calls were made as follows: active = hit-call score of the fitted dose curve at least 0.9, where 1 is the maximum; inconclusive = response in the unintended direction; inactive = score below 0.9.
# Columns and labels:
# [1] = tested on: bovine Angiotensin II Receptor Type 2 (AT2), gene 407157; assay: NVS_GPCR_bAT2: NovaScreen (NVS) G Protein-Coupled Receptor Assay for bovine Angiotensin II Receptor Type 2 (AT2) (AID 2283240)
# Experimental: NVS_GPCR_bAT2 is a biochemical, single-readout assay that uses extracted gene-proteins from Bovine cerebellar membranes in a tissue-based cell-free assay. Measurements were taken 1 hour after chemical dosing in a 96-well plate.NVS_GPCR_bAT2 is one of one assay component(s) measured or calculated from the NVS_GPCR_bAT2 assay. It is designed to make measurements of radioligand binding, a form of binding reporter, as detected with scintillation counting signals by Filter-based radiodetection technology.Data from the assay component NVS_GPCR_bAT2 was analyzed into 1 assay endpoint. This assay endpoint, NVS_GPCR_bAT2, was analyzed in the positive analysis fitting direction relative to DMSO as the negative control and baseline of activity. Using a type of binding reporter, loss-of-signal activity can be used to understand changes in the binding as they relate to the gene AGTR2. Furthermore, this assay endpoint can be referred to as a primary readout, because the performed assay has only produced 1 assay endpoint. To generalize the intended target to other relatable targets, this assay endpoint is annotated to the gpcr intended target family, where the subfamily is rhodopsin-like receptor. […]
# [2] = biological target: bovine Dopamine Receptor (DR), Non-selective Binding, DRD1 (gene 281125) (UniProt Q95136); assay: NVS_GPCR_bDR_NonSelective: NovaScreen (NVS) G Protein-Coupled Receptor Assay for bovine Dopamine Receptor (DR), Non-selective Binding (AID 2283241)
# Sequence of bovine Dopamine Receptor (DR), Non-selective Binding, DRD1 (gene 281125) (Q95136 whole entry, looked up): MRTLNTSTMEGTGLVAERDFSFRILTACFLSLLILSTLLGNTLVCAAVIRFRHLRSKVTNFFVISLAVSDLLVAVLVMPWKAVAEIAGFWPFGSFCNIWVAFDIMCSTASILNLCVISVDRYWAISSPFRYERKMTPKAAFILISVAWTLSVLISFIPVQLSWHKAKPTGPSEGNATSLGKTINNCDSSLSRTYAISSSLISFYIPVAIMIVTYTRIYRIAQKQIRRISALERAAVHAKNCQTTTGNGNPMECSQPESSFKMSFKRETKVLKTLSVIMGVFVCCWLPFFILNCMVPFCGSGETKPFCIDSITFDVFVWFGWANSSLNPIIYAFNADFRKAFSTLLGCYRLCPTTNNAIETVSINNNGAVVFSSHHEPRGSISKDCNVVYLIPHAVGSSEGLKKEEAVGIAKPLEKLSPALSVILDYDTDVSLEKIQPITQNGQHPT
# Summary of the method: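 Bovine striatal membranes; radioligand displacement read by filtration and scintillation counting 1 h after dosing, loss of signal vs DMSO. Screened in duplicate at 25 uM, then concentration-response for hits.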
SMILES,outcome [1],outcome [2]
Cc1ccc(-c2c(Cl)nc(C#N)n2S(=O)(=O)N(C)C)cc1,inactive,–
CCCCNC(=O)OCC#CI,–,inactive
CCCCOC(=O)c1ccccc1C(=O)OCCCC,–,inactive
